The results in this text go back to PMC7862700, “An all-to-all approach to the identification of sequence-specific readers for epigenetic DNA modifications on cytosine”.

What all share (test): DAPPL (digital affinity profiling via proximity ligation, sequencing); 10 mM Tris-HCl pH 7.5, 50 mM NaCl, 1 mM DTT, 4% glycerol, room temperature, 30 min; GST-TFs on glutathione beads, 16-mer random dsDNA library, 0.1% formaldehyde crosslink after washing; high values mean tight binding
Holding throughout (details): protein: recombinant; tags: N-terminal GST; dsDNA, one strand shown

For experiment [1], the target named is T1, ERF (Homo sapiens, UniProt P50548 1-548).
T1 sequence: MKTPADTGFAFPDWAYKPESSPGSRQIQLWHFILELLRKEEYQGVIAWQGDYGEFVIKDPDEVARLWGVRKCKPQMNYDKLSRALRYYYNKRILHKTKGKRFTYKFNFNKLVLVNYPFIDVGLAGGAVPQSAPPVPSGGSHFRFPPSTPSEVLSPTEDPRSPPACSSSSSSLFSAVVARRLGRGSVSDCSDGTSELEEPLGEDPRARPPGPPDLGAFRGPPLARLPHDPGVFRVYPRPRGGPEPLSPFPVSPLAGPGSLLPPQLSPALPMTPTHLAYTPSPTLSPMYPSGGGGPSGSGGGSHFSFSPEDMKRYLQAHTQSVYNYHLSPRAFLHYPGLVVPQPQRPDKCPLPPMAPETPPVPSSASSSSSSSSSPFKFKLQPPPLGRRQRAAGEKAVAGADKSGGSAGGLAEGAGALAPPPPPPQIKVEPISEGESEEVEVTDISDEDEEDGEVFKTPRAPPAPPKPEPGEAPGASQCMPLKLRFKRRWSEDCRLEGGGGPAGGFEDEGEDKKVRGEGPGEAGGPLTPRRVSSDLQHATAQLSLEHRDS
The gist of the method: (§1)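 Human transcription factors carrying a GST fusion were produced in yeast, bound to glutathione beads, tagged with DNA barcodes and pooled together with a tag-only sample. Each pool was held with 200 nmole of a random double-stranded 16-mer DNA library in Tris/NaCl/DTT/glycerol buffer for 30 min at room temperature, then washed, crosslinked in 0.1% formaldehyde, proximity-ligated with BsaI/T4 ligase (1 h, 37 °C), PCR-amplified and sequenced on an Illumina NextSeq500. Binding signal is the read frequency of each hexamer for a given factor divided by its frequency in the tag-only sample.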

Experiment [2] deals with T2, ETV3L (Homo sapiens, UniProt Q6ZN32 1-361).
T2 sequence: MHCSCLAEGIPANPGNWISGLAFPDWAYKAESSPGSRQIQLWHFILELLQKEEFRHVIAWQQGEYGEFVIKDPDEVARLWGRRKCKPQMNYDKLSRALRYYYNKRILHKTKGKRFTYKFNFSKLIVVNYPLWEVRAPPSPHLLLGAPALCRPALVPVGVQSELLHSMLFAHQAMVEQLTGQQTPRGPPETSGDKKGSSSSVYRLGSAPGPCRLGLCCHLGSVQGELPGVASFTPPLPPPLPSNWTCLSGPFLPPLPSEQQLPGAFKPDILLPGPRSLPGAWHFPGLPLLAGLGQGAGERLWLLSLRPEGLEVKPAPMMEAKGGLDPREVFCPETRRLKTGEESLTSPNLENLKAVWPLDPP
The essentials:
as §1

Experiment [3] has as its target T3, ETS2 (Homo sapiens, UniProt P15036 1-469).
T3 sequence: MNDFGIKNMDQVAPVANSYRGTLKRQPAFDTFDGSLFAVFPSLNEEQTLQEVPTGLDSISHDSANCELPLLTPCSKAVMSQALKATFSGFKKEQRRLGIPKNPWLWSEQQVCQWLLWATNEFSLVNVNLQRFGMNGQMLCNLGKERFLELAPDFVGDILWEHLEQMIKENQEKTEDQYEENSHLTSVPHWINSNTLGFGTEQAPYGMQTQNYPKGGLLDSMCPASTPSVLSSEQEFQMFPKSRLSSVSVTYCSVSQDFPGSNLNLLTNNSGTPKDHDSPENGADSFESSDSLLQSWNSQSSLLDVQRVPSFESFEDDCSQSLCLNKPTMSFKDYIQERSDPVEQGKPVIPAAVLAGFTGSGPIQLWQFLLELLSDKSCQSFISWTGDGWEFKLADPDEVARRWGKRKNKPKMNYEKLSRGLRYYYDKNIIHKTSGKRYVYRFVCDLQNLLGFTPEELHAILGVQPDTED
The essentials:
as §1

The target of experiment [4] is T4, SPDEF (Homo sapiens, UniProt O95238 1-335).
T4 sequence: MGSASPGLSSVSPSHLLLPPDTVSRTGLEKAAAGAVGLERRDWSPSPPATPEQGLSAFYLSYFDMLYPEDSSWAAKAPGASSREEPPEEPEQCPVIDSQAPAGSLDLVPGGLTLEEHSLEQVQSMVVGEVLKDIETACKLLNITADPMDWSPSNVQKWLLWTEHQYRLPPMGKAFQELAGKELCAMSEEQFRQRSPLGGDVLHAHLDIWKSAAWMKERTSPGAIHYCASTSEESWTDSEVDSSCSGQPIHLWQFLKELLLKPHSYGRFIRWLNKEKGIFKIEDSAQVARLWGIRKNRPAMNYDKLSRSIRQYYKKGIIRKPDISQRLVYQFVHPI
The essentials:
as §1

Experiment [5] has as its target T5, ETV7 (Homo sapiens, UniProt Q9Y603 1-341).
T5 sequence: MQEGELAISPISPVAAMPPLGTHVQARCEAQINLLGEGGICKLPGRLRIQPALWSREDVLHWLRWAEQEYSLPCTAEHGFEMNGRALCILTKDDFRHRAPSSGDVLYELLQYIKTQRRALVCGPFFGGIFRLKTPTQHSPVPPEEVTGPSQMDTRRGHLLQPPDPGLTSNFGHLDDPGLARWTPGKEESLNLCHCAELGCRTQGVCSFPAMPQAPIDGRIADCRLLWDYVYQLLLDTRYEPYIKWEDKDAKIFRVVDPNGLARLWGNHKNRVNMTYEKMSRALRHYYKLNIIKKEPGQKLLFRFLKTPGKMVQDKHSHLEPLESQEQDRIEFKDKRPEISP
The essentials: as §1

In experiment [6] the target is T6, ELF5 (Homo sapiens, UniProt Q9UKW6-2 1-255).
T6 sequence: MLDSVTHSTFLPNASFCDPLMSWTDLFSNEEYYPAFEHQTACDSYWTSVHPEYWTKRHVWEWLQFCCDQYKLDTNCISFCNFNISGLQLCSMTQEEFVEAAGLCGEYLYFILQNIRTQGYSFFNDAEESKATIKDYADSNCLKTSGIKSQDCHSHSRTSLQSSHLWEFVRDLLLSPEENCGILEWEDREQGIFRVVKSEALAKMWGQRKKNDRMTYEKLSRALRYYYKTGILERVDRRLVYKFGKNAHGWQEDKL
The gist of the method: as §1

In experiment [7] the target is T7, ETV3 (Homo sapiens, UniProt P41162-2 1-143).
T7 sequence: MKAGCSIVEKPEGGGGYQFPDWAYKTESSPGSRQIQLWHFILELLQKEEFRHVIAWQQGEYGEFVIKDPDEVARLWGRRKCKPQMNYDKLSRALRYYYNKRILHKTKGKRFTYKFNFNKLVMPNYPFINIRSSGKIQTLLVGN
The essentials: as §1

Experiment [8] addresses ETV6 (Homo sapiens, UniProt P41212 1-452). The essentials: as §1

ETV6, sequence (P41212 whole entry): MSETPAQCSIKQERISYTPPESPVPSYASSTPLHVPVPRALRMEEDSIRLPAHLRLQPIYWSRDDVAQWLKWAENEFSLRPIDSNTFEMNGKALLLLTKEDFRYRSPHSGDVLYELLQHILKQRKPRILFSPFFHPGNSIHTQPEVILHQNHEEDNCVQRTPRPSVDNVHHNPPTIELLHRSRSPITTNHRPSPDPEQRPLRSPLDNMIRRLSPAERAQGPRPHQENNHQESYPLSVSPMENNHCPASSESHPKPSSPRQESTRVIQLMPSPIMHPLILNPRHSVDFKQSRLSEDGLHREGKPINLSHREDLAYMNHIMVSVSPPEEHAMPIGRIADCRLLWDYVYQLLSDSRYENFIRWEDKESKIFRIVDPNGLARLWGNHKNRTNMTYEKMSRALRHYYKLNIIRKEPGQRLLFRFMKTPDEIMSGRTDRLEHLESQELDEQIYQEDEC

For AGTATC, the binding signal in experiment [1] is 1.12 fold enrichment (6-mer frequency, TF over GST control); in experiment [2], 1.09 fold enrichment (6-mer frequency, TF over GST control); in experiment [3], 1.18 fold enrichment (6-mer frequency, TF over GST control); in experiment [4] it was 1.14 fold enrichment (6-mer frequency, TF over GST control); in experiment [5], 1.13 fold enrichment (6-mer frequency, TF over GST control); in experiment [6], 1.23 fold enrichment (6-mer frequency, TF over GST control). Moreover, the binding signal in experiment [7] is 1.13 fold enrichment (6-mer frequency, TF over GST control); in experiment [8] it was 1.19 fold enrichment (6-mer frequency, TF over GST control).
With ACCCAA, the binding signal is 1.13 fold enrichment (6-mer frequency, TF over GST control) in experiment [1]; 1.13 fold enrichment (6-mer frequency, TF over GST control) in experiment [2]; 1.04 fold enrichment (6-mer frequency, TF over GST control) in experiment [3]; 1.04 fold enrichment (6-mer frequency, TF over GST control) in experiment [4]; 1.14 fold enrichment (6-mer frequency, TF over GST control) in experiment [5]; 1.06 fold enrichment (6-mer frequency, TF over GST control) in experiment [6]. In addition, the binding signal was 1.01 fold enrichment (6-mer frequency, TF over GST control) in experiment [7] and 1.09 fold enrichment (6-mer frequency, TF over GST control) in experiment [8].
For the sequence CGCACT, the binding signal in experiment [1] is 1.21 fold enrichment (6-mer frequency, TF over GST control); in experiment [2] it was 1.29 fold enrichment (6-mer frequency, TF over GST control); in experiment [3] it was 1.18 fold enrichment (6-mer frequency, TF over GST control); in experiment [4], 1.1 fold enrichment (6-mer frequency, TF over GST control); in experiment [5], 1.27 fold enrichment (6-mer frequency, TF over GST control); in experiment [6], 1.23 fold enrichment (6-mer frequency, TF over GST control). Further, the binding signal in experiment [7] is 1.39 fold enrichment (6-mer frequency, TF over GST control); in experiment [8], 1.25 fold enrichment (6-mer frequency, TF over GST control).
With GTACAC, the binding signal in experiment [1] was 1.15 fold enrichment (6-mer frequency, TF over GST control); in experiment [2], 1.16 fold enrichment (6-mer frequency, TF over GST control); in experiment [3] it was 1.18 fold enrichment (6-mer frequency, TF over GST control); in experiment [4] it was 1.2 fold enrichment (6-mer frequency, TF over GST control); in experiment [5], 1.24 fold enrichment (6-mer frequency, TF over GST control); in experiment [6], 1.2 fold enrichment (6-mer frequency, TF over GST control). In addition, the binding signal is 1.21 fold enrichment (6-mer frequency, TF over GST control) in experiment [7] and 1.29 fold enrichment (6-mer frequency, TF over GST control) in experiment [8].
On to ATCATG, for which the binding signal in experiment [1] was 1.19 fold enrichment (6-mer frequency, TF over GST control); in experiment [2] it was 1.08 fold enrichment (6-mer frequency, TF over GST control); in experiment [3], 1.14 fold enrichment (6-mer frequency, TF over GST control); in experiment [4], 1.07 fold enrichment (6-mer frequency, TF over GST control); in experiment [5], 1.13 fold enrichment (6-mer frequency, TF over GST control); in experiment [6], 1.11 fold enrichment (6-mer frequency, TF over GST control). In addition, the binding signal is 1.19 fold enrichment (6-mer frequency, TF over GST control) in experiment [7] and 1.08 fold enrichment (6-mer frequency, TF over GST control) in experiment [8].
In the case of CGACAT, the binding signal in experiment [1] was 1.34 fold enrichment (6-mer frequency, TF over GST control); in experiment [2], 1.22 fold enrichment (6-mer frequency, TF over GST control); in experiment [3], 1.32 fold enrichment (6-mer frequency, TF over GST control); in experiment [4] it was 1.4 fold enrichment (6-mer frequency, TF over GST control); in experiment [5], 1.23 fold enrichment (6-mer frequency, TF over GST control); in experiment [6], 1.33 fold enrichment (6-mer frequency, TF over GST control). In addition, the binding signal in experiment [7] was 1.37 fold enrichment (6-mer frequency, TF over GST control); in experiment [8], 1.42 fold enrichment (6-mer frequency, TF over GST control).
For AATTTT, the binding signal in experiment [1] is 1.36 fold enrichment (6-mer frequency, TF over GST control); in experiment [2], 1.3 fold enrichment (6-mer frequency, TF over GST control); in experiment [3], 1.23 fold enrichment (6-mer frequency, TF over GST control); in experiment [4], 1.22 fold enrichment (6-mer frequency, TF over GST control); in experiment [5] it was 1.14 fold enrichment (6-mer frequency, TF over GST control); in experiment [6], 1.23 fold enrichment (6-mer frequency, TF over GST control). Further, the binding signal was 1.2 fold enrichment (6-mer frequency, TF over GST control) in experiment [7] and 1.13 fold enrichment (6-mer frequency, TF over GST control) in experiment [8].
